High-throughput results as filed in PubChem BioAssay.
MCF10A rereplic = DNA re-replication induction in MCF 10a cells | Potency, µM (highest dose often 46.1 µM), usual class: activators | hit rate 2.9% among 350,000 | MCF 10A DNA re-replication, Hoechst nuclear intensity, 48 h; further: nearly all actives have a fitted effect of over 50% in size
ELG1 DNA repair = blocks ELG1-dependent DNA repair in HEK293T cells | HEK293T ELG1-luciferase reporter, luminescence, 16 h; DNA damage induced by 5-fluorouridine | Potency, µM (series often up to 46.1 µM), actives largely listed as inhibitors | hit rate 2.3% among 330,000; further: nearly all actives have a fitted effect of over 55% in size
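Cells (2,000 per well) received 5-fluorouridine plus test compound or DMSO and were incubated 16 hr at 37 °C, 5% CO2. Luciferase activity was read by luminescence 30 min after ONE-Glo addition; signal suppression marked inhibition of damage-induced ELG1 function.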
KB-V1 cytotox = kills drug-selected multidrug resistant KB-V1 cells. KB-V1 MDR cells viability, CellTiter-Glo, 72 h. Potency, µM (top dose mostly 46.1 µM), hits mostly cytotoxic. hit rate 3.4% among 400,000. AID 1347076; further: nearly all actives have a fitted effect of over 60% in size
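KB-V1, DMEM (no phenol red) + 10% FBS; cpd pin-transferred, titration series; 72 h, 37 degrees C; CellTiter-Glo, luminescence. Data normalized, curve-fit.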
SW480 rereplic = inducers of DNA re-replication in SW480 colon cancer cells | AID 624297 | SW480 DNA re-replication, Hoechst DNA content imaging, 48 h | Potency, µM (top dose mostly 46.1 µM), hits mostly activators | hit rate 1.8% among 340,000; further: nearly all actives have a fitted effect of over 55% in size
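Cells (250 per well) received 23 nL compound or DMSO by pin tool and were kept 48 hr at 37 C, 5% CO2. Nuclei were then stained with Hoechst for 40 min and scanned for DNA content.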
KB-3-1 cytotox = kills parental KB-3-1 adenocarcinoma cells. KB-3-1 viability, CellTiter-Glo ATP luminescence, 72 h. Potency, µM (series often up to 46.1 µM), usual class: cytotoxic. hit rate 1.4% among 400,000; further: nearly all actives have a fitted effect of over 60% in size
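Cytotoxicity measured as CellTiter-Glo luminescence after 72 h at 37 C. Compound titrations were pinned onto drug-naive KB-3-1 parental adenocarcinoma cells grown in DMEM with 10% FBS, and normalized data fitted to concentration-response curves.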
Of the large screens only hits and unclear results are named; the others gave an inactive call. Sampled rows, rich in hits. Any-hit rate of the full collection: about 8.1%. The call rests on the fitted dose curve; in most records, active means well fitted curve in the direction sought with a large enough effect; inconclusive means small, poorly fitted or top-dose-only effect, or another doubt; inactive means no such curve, though single readings can be large; an effect the other way counts as inactive or inconclusive.

CCOc1cc(C#N)c(NC(=O)c2cccnc2)cc1OCC	MCF10A rereplic 3.66µM, KB-V1 cytotox inconclusive, SW480 rereplic 5.17µM, KB-3-1 cytotox 0.651µM
CSc1ccccc1NC(=O)c1ccccc1N(C)S(C)(=O)=O	none
COc1ccc(N2CCN(C(=O)C3CCCN(S(=O)(=O)c4ccc(C)cc4)C3)CC2)cc1 (configuration not stated)	ELG1 DNA repair 21µM, KB-V1 cytotox inconclusive
O=C(NCc1ccc(Cl)cc1)C1CCCN(c2ncnc3c2nc2n3CCCCC2)C1 (configuration not stated)	MCF10A rereplic inconclusive, ELG1 DNA repair 15µM
O=C(Nc1nc(-c2cccs2)cs1)c1ccco1	MCF10A rereplic inconclusive, ELG1 DNA repair inconclusive, KB-V1 cytotox inconclusive, KB-3-1 cytotox inconclusive
O=C(CN1CCN(c2nc(-c3ccccc3)cs2)CC1)NNC(=O)c1ccc(Br)cc1	ELG1 DNA repair inconclusive
Cc1ccc(C(=O)O)cc1N1C(=O)c2cccc3c([N+](=O)[O-])ccc(c23)C1=O	MCF10A rereplic 18µM, ELG1 DNA repair inconclusive, SW480 rereplic inconclusive, KB-3-1 cytotox inconclusive
Cc1ccc(CO)cc1Nc1ncnc2onc(-c3ccc(F)cc3)c12	none (no result: MCF10A rereplic, ELG1 DNA repair, SW480 rereplic)
O=C(N/N=C/c1ccc([N+](=O)[O-])o1)c1cc(-c2ccc(-c3ccccc3)cc2)nc2ccccc12	MCF10A rereplic 0.92µM, ELG1 DNA repair inconclusive, SW480 rereplic 1.3µM, KB-3-1 cytotox inconclusive
Cc1ccc(C)c(N(C(=O)c2nsc(Cl)c2Cl)C(C(=O)NC2CCCC2)c2ccc(O)cc2)c1 (configuration not stated)	KB-V1 cytotox inconclusive, KB-3-1 cytotox 21µM
CN(C(=O)CSC1=Nc2ccccc2C2=NC(c3ccccc3)C(=O)N12)C1CCCCC1 (configuration not stated)	MCF10A rereplic inconclusive, KB-V1 cytotox 5.17µM
CC(C)=C[C@H]1C[C@H](C)[C@H]2CC[C@H](C)c3c(O[C@@H]4OC[C@@H](O)[C@H](O)C4O)c(O)c(C)c1c32 (some centres not stated)	MCF10A rereplic 20.6µM
COc1cccc(/C=C/C(=O)c2ccc(C)c([N+](=O)[O-])c2)c1	MCF10A rereplic 6.5µM, ELG1 DNA repair inconclusive, SW480 rereplic inconclusive
CCOC(=O)c1c(C)[nH]c(C(=O)N(C)Cc2cccc(OC)c2OC)c1C	ELG1 DNA repair 16.4µM
CC1CCCCN1C(=O)CSc1nc2ccsc2c(=O)n1Cc1ccccn1 (configuration not stated)	KB-V1 cytotox 18µM
CC(=O)c1ccc(OCCCC(=O)N2CCN(S(=O)(=O)c3ccc(C(C)C)cc3)CC2)cc1	ELG1 DNA repair inconclusive, KB-V1 cytotox inconclusive
Cc1cc(C(=O)NCc2cccnc2)no1	none
O=C(c1cccc(S(=O)(=O)N2CCc3ccccc32)c1)N1CCc2ccccc2C1	ELG1 DNA repair inconclusive, KB-3-1 cytotox inconclusive
Cc1ccc(C)c(NS(=O)(=O)c2cc(C(=O)NCc3ccccn3)ccc2C)c1	MCF10A rereplic inconclusive, KB-V1 cytotox inconclusive
Cc1ccc(C)c(NC(=O)CSc2ccc(S(=O)(=O)N3CCCC3)cn2)c1	none
Cc1ccc(S(=O)(=O)Cc2cc(F)c([N+](=O)[O-])cc2[N+](=O)[O-])cc1	MCF10A rereplic inconclusive, ELG1 DNA repair 16µM, KB-V1 cytotox inconclusive, SW480 rereplic inconclusive, KB-3-1 cytotox inconclusive
COc1cccc(N2CCN(Cc3nc4ccccc4c(=O)[nH]3)CC2)c1	none
CO/N=C/NC(=O)N1OC[C@@H]2COc3ccc4ccccc4c3[C@@H]21	none
CCOC(=O)C1=C(COC(=O)C(CC)c2ccccc2)NC(=O)NC1C (configuration not stated)	none
O=C(c1cccc(-n2cccc2)c1)N1CCN(S(=O)(=O)c2ccccc2Br)CC1	MCF10A rereplic inconclusive, ELG1 DNA repair inconclusive
C=CCn1c(SCC(=O)O)nc2sc(CC)cc2c1=O	none
C/C=C1\COC(C(=O)NCc2ccccc2)(C(F)(F)F)C=C1C=C(C)C (configuration not stated)	none (no result: ELG1 DNA repair)
CN(C)C(=O)c1ccc(-c2nnc(OCc3nc4ccccc4n3C)c3ccccc23)cc1	none (no result: ELG1 DNA repair)
CCCCc1ccc(-c2csc(/C(C#N)=C/c3ccc(C)o3)n2)cc1	MCF10A rereplic inconclusive
O=C1C=C(c2ccc3ccccc3c2)C[C@@H](c2ccc(F)cc2)C1	MCF10A rereplic inconclusive, ELG1 DNA repair inconclusive, SW480 rereplic inconclusive, KB-3-1 cytotox inconclusive
COc1ccccc1S(=O)(=O)c1ccccc1[N+](=O)[O-]	none
